From PubChem BioAssay (EPA / NIEHS)
“And” between values parts separate entries of the source, which are not always exact repeats. Equal values may be shown once. Results filed as inconclusive are left out. More than one record can exist for a structure, and the calls need not agree. The source made the active and inactive calls. Rule for the calls, unless noted: active = hit-call score of the fitted dose curve at least 0.9, where 1 is the maximum; inactive = score below 0.9.

What was measured:
[1] = ATG_PBREM_CIS: Attagene CIS-FACTORIAL HepG2 Assay for human Phenobarbital-responsive Enhancer Module (PBREM) (AID 2282955); conditions: HepG2 PBREM cis-reporter, Attagene multiplexed transcription; actives raise or lower the signal
Summary of the method: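 HepG2, transient MRTU transfection, 24 h dosing; RNA → oligo(dT) RT → PCR → 6-FAM extension → HpaI → CE. Bidirectional fit vs DMSO.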

[2] = biological target: Paired box protein Pax-6 (Homo sapiens) (UniProt P26367); test: ATG_Pax6_CIS: Attagene CIS-FACTORIAL HepG2 Assay for human Paired Box 6 (PAX6) (AID 2282956); conditions: HepG2 CIS-FACTORIAL PAX6 reporter transcription, RNA readout; actives raise or lower the signal
Summary of the method: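 Fluorescent RT-PCR products separated by capillary electrophoresis report PAX6-linked promoter mRNA in HepG2 cells 24 h post-dose. Curves fitted bidirectionally, DMSO as negative control.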

[3] = ATG_PXRE_CIS: Attagene CIS-FACTORIAL HepG2 Assay for human Pregnane X Receptor Element (PXRE) (AID 2282957); conditions: HepG2 Attagene CIS-FACTORIAL PXRE reporter, mRNA; actives raise or lower the signal
Summary of the method: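 Endogenous transcription factor activity in HepG2 was gauged through induction of reporter mRNA driven by a cis-regulating promoter element, sampled 24 h post-treatment. Activity was fitted in both directions against DMSO negative control.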

[4] = ATG_RORE_CIS: Attagene CIS-FACTORIAL HepG2 Assay for human RAR-related Orphan Receptor Element (RORE) (AID 2282959); conditions: HepG2 Attagene cis-factorial RORE reporter, mRNA; actives raise or lower the signal
Summary of the method: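 Multiplexed reporter assay measuring mRNA induction from a cis promoter element in transiently transfected HepG2 cells after 24 h treatment. Detection via RT-PCR and capillary electrophoresis fluorescence; DMSO serves as baseline.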

[5] = ATG_Sox_CIS: Attagene CIS-FACTORIAL HepG2 Assay for human SRY-box transcription factor (SOX) (AID 2282960); conditions: HepG2 Attagene cis-factorial SOX reporter, mRNA; actives raise or lower the signal
Summary of the method: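 Cells were transfected with reporter constructs under cis-regulatory promoters, then exposed to chemicals for 24 h. Reporter transcripts were quantified by fluorescence after RT-PCR and capillary electrophoresis; activity was fitted in both directions against DMSO.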

[6] = biological target: Transcription factor Sp1 (Homo sapiens) (UniProt P08047); test: ATG_Sp1_CIS: Attagene CIS-FACTORIAL HepG2 Assay for human Specificity Protein 1 (Sp1) (AID 2282961); conditions: HepG2 Sp1 cis-reporter transcription, actives raise or lower the signal
Summary of the method: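 Measures mRNA induction of an Sp1-linked reporter in HepG2 cells 24 h post-dosing. Multiplexed reporters read by RT-PCR and capillary electrophoresis; DMSO serves as negative control and baseline.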

[7] = ATG_SREBP_CIS: Attagene CIS-FACTORIAL HepG2 Assay for human Sterol Regulatory Element Binding (SREBP) (AID 2282962); conditions: HepG2 Attagene cis-factorial SREBP reporter, mRNA; actives raise or lower the signal
Summary of the method: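 Endogenous factor activity is measured in HepG2 through multiplexed reporter units under cis-element control. Following a 24 h incubation, reporter transcripts are reverse-transcribed, PCR-amplified and sized by capillary electrophoresis; activity is fitted in both directions relative to DMSO.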

[8] = biological target: Signal transducer and activator of transcription 3 (Homo sapiens) (UniProt P40763); test: ATG_STAT3_CIS: Attagene CIS-FACTORIAL HepG2 Assay for human Signal Transducer and Activator of Transcription 3 (STAT3) (AID 2282963); conditions: HepG2, Attagene cis-factorial STAT3 reporter transcription; actives raise or lower the signal
Summary of the method: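 Fluorescence intensity of 6-FAM-labelled reporter fragments, separated by capillary electrophoresis after RT-PCR, gave the signal. Cells were HepG2 transfected with cis-element reporter units and treated 24 h; fitting was bidirectional relative to DMSO.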

[9] = ATG_TA_CIS: Attagene CIS-FACTORIAL HepG2 Assay for human TA Basal Promoter (AID 2282964); conditions: HepG2 Attagene CIS-factorial TA basal promoter reporter; actives raise or lower the signal
Summary of the method: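 Steps: transfect HepG2 with MRTUs; dose 24 h; isolate RNA, DNase-treat, reverse-transcribe; PCR and FAM-label reporter cDNA; digest with HpaI 2h at 37 C; run capillary electrophoresis. Activity fitted both directions against DMSO.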

[10] = ATG_TCF_b_cat_CIS: Attagene CIS-FACTORIAL HepG2 Assay for human T-Cell-Factor with beta-catenin (TCF/b-cat) (AID 2282965); conditions: HepG2 TCF/beta-catenin cis-reporter transcription, actives raise or lower the signal
Summary of the method: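 HepG2, transient MRTU transfection, cis-element-driven reporters (endogenous TFs). 24 h compound exposure. Readout: reporter mRNA by RT-PCR + 6-FAM primer extension, HpaI digest, capillary electrophoresis. Gain/loss fit vs DMSO baseline.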

[11] = ATG_TAL_CIS: Attagene CIS-FACTORIAL HepG2 Assay for human TAL Basal Promoter (AID 2282966); conditions: HepG2 Attagene cis-factorial TAL promoter reporter; actives raise or lower the signal;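 note: background control endpoint measuring basal TAL promoter reporter mRNA not a specific factor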
Summary of the method: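 Endogenous transcription-factor activity is sensed in HepG2 cells through transfected cis-promoter reporter constructs. After 24 h dosing, reporter transcripts are quantified by RT-PCR and capillary electrophoresis. Gain or loss of signal is fitted relative to DMSO.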

[12] = ATG_TGFb_CIS: Attagene CIS-FACTORIAL HepG2 Assay for human Transforming Growth Factor (TGF) (AID 2282967); conditions: HepG2 Attagene CIS TGFb reporter, mRNA transcription; actives raise or lower the signal
Summary of the method: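 Cells were dosed for 24 hours, after which total RNA was reverse-transcribed and reporter sequences amplified, labeled and sized by capillary electrophoresis. Activity was fitted in both directions against DMSO.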

[13] = ATG_VDRE_CIS: Attagene CIS-FACTORIAL HepG2 Assay for human Vitamin D Receptor Element (VDRE) (AID 2282968); conditions: HepG2 VDRE cis-reporter transcription, actives raise or lower the signal
Summary of the method: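 Compounds were applied for 24 h to HepG2 cells transfected with promoter-regulated reporter units. Total RNA was reverse-transcribed, and reporter amplicons were fluorescently labelled and sized by capillary electrophoresis.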

[14] = biological target: Nuclear receptor subfamily 1 group I member 3 (Homo sapiens) (UniProt Q14994); test: ATG_CAR_TRANS: Attagene TRANS-FACTORIAL HepG2 Assay for human Constitutive Androstane Receptor (CAR) (AID 2282969; active = hit-call score of the fitted dose curve at least 0.9, where 1 is the maximum;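 note: activators raise reporter mRNA above DMSO so AC50 marks induction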); conditions: HepG2 Attagene TRANS-FACTORIAL CAR reporter
Summary of the method: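 Transiently transfected HepG2, multiplex TRANS reporters (CAR-Gal4 chimera driving GAL4-UAS reporter). 24 h dosing. Readout: reporter transcript by RT-PCR + capillary electrophoresis, fluorescence intensity; positive direction vs DMSO.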

[15] = biological target: Estrogen receptor (Homo sapiens) (UniProt P03372); test: ATG_ERa_TRANS: Attagene TRANS-FACTORIAL HepG2 Assay for human Estrogen Receptor alpha (ERa) (AID 2282970; active = hit-call score of the fitted dose curve at least 0.9, where 1 is the maximum); conditions: HepG2 Attagene TRANS ERa GAL4 reporter, mRNA
Summary of the method: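 Transfected HepG2 cells carrying GAL4-UAS-driven reporter units were dosed for 24 hours. Total RNA was reverse-transcribed, reporter sequences PCR-amplified, FAM-labelled, HpaI-digested and resolved by capillary electrophoresis. Increases over DMSO control defined activity.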

[16] = biological target: X-box-binding protein 1 (Homo sapiens) (UniProt P17861); test: ATG_Xbp1_CIS: Attagene CIS-FACTORIAL HepG2 Assay for human X-box Binding Protein 1 (XBP1) (AID 2282972); conditions: HepG2 XBP1 cis-element reporter, Attagene multiplex; actives raise or lower the signal
Summary of the method: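 Multiplexed cis-reporter readout in transfected HepG2 liver cells. Exposure lasted 24 hours. Activity in either direction was fitted against DMSO as negative control and baseline.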

[17] = ATG_PPRE_CIS: Attagene CIS-FACTORIAL HepG2 Assay for human Peroxisome Proliferator-activated Response Element (PPRE) (AID 2282958); conditions: HepG2 PPRE cis-element reporter, Attagene transcription factor profiling; actives raise or lower the signal
Summary of the method: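 Transcript-level reporter induction in transfected HepG2 cells after 24 h chemical exposure, quantified by fluorescence from RT-PCR products separated by capillary electrophoresis.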

[18] = ATG_GAL4_TRANS: Attagene TRANS-FACTORIAL HepG2 Assay for GAL4 (Internal Marker) (AID 2282976; active = hit-call score of the fitted dose curve at least 0.9, where 1 is the maximum); conditions: HepG2 Attagene TRANS GAL4 internal marker reporter
Summary of the method: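 Fluorescence from capillary electrophoresis of labelled RT-PCR products quantifies reporter mRNA induction after 24 h dosing of HepG2 cells carrying transfected GAL4-UAS reporter transcription units. Vehicle DMSO serves as baseline.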

[19] = ATG_M_19_TRANS: Attagene TRANS-FACTORIAL HepG2 Assay for M19 Transcription Factor (Internal Marker) (AID 2282974; active = hit-call score of the fitted dose curve at least 0.9, where 1 is the maximum); conditions: HepG2 Attagene TRANS-FACTORIAL M19 internal marker reporter
Summary of the method: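 After transfection of HepG2 with GAL4-UAS-driven reporter constructs, cells are dosed for 24 h. Total RNA is reverse-transcribed, reporter sequences PCR-amplified and labelled, then HpaI-digested and sized by capillary electrophoresis.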

[20] = biological target: Steroid hormone receptor ERR1 (Homo sapiens) (UniProt P11474); test: ATG_ERRa_TRANS: Attagene TRANS-FACTORIAL HepG2 Assay for human Estrogen-Related Receptor alpha (ERRa) (AID 2282971; active = hit-call score of the fitted dose curve at least 0.9, where 1 is the maximum); conditions: HepG2 Attagene TRANS reporter, ERRa transactivation
Summary of the method: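 HepG2 cells were transiently transfected with multiple GAL4-UAS reporter units, then dosed with compound for 24 h. Total RNA was reverse-transcribed, reporter cDNA PCR-amplified and fluorescently labelled, and fragments resolved by capillary electrophoresis; induction was compared with DMSO.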

Measured: AC50

Estrogen receptor (Homo sapiens), sequence (P03372 whole entry, looked up, the tested form may be a part): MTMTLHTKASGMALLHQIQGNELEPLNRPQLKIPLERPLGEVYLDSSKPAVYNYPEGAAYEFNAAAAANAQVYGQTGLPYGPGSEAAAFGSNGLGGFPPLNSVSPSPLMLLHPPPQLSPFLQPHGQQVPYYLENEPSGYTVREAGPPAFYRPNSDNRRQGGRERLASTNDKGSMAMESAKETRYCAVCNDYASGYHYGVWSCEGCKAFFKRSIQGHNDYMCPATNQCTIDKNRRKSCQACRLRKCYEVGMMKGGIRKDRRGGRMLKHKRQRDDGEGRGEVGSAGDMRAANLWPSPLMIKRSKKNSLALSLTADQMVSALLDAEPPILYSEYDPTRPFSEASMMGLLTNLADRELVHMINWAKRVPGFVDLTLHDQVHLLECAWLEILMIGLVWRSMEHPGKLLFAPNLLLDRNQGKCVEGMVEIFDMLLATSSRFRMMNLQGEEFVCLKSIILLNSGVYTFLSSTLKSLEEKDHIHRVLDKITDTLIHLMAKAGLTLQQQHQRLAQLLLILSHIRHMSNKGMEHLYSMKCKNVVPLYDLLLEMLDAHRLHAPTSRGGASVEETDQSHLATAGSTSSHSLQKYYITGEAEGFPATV
Paired box protein Pax-6 (Homo sapiens), sequence (P26367 whole entry, looked up): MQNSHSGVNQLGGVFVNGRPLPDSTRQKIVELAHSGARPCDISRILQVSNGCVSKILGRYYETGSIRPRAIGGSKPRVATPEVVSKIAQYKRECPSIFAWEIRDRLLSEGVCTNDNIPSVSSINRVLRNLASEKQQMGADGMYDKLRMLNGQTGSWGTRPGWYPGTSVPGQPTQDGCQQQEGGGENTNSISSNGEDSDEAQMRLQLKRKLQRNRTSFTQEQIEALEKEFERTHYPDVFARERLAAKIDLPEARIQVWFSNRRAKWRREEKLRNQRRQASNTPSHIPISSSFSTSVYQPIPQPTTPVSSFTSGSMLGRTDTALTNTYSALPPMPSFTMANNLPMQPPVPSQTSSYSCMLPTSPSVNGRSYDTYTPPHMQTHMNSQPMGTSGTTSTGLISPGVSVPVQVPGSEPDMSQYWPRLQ
X-box-binding protein 1 (Homo sapiens), sequence (P17861 whole entry, looked up): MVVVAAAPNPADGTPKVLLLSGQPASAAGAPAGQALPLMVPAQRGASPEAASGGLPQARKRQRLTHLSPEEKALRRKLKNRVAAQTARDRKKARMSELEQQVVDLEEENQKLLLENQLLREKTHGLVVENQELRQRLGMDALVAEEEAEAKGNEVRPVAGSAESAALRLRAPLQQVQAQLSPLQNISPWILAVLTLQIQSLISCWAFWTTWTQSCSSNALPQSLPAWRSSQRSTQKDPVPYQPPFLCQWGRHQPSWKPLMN
Transcription factor Sp1 (Homo sapiens), sequence (P08047 whole entry, looked up): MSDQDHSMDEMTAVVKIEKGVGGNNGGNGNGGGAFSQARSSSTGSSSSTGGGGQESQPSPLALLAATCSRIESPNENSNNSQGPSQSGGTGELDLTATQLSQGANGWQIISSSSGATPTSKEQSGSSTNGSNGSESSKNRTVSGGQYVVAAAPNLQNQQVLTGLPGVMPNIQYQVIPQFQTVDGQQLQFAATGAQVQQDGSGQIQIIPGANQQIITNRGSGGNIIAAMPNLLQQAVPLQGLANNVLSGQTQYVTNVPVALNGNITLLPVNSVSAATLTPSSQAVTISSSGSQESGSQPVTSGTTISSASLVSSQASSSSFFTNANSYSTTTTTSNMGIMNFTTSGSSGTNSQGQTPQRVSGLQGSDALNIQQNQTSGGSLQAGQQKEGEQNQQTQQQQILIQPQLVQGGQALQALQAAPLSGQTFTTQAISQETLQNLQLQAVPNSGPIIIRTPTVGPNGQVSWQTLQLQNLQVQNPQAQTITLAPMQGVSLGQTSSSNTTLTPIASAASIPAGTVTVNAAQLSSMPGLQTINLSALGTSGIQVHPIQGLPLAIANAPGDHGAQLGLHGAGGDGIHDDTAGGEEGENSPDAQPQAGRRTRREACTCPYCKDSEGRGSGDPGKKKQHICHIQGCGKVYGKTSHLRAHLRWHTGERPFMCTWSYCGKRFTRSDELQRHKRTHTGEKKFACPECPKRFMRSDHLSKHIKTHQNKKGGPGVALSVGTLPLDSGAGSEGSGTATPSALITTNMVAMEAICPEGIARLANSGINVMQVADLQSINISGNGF
Signal transducer and activator of transcription 3 (Homo sapiens), sequence (P40763 whole entry, looked up, the tested form may be a part): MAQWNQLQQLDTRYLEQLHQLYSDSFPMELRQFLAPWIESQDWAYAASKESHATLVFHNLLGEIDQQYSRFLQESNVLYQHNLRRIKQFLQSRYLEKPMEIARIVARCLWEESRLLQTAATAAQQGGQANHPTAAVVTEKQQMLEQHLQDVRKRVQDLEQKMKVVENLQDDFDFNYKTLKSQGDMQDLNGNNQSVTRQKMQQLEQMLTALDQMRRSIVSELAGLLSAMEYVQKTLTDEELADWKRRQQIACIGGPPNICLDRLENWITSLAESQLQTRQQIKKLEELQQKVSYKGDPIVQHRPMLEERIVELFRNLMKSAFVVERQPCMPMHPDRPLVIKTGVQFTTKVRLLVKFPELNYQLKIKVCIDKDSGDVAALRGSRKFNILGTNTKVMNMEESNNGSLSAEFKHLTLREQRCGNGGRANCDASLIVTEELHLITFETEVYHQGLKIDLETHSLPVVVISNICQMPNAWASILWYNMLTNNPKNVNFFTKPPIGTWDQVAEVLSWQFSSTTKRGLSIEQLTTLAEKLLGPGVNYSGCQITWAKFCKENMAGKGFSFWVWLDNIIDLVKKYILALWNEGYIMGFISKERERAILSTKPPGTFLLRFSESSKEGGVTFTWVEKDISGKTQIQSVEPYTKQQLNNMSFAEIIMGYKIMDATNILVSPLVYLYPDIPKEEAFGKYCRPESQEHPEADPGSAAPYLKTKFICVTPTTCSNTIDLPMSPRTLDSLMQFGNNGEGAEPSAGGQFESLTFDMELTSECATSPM
Nuclear receptor subfamily 1 group I member 3 (Homo sapiens), sequence (Q14994 whole entry, looked up, the tested form may be a part): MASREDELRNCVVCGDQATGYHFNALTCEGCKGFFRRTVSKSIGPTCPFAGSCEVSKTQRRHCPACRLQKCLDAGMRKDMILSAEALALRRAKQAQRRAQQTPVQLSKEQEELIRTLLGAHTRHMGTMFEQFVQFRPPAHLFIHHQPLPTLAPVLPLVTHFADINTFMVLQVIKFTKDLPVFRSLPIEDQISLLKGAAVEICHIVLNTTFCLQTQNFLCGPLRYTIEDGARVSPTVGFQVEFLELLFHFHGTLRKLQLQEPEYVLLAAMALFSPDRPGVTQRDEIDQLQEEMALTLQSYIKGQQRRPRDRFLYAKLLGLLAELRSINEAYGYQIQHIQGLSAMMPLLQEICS
Steroid hormone receptor ERR1 (Homo sapiens), sequence (P11474 whole entry, looked up, the tested form may be a part): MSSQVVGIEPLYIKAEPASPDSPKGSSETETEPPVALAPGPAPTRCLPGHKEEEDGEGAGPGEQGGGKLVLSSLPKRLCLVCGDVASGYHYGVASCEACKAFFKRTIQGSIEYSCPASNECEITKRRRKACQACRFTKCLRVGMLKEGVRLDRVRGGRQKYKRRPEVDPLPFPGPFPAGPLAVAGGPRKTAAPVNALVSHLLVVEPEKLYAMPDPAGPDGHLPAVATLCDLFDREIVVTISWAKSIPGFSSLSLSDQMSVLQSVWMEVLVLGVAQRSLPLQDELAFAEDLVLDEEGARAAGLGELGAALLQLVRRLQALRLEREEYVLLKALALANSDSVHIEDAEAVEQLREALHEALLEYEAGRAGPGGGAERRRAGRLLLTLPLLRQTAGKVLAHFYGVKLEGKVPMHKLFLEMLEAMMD

CC(C)(C)c1ccc(O)c(C(C)(C)C)c1
active: [3] 7.21 µM | [14] 4.79 µM
not listed: [17] | [18] | [19] | [20]
inactive: all other assays above

COC(=O)CCCCC(=O)OC
not listed: [1] | [14] | [19] | [20]
inactive: all other assays above

Cc1oc(-c2ccccc2)nc1CCOc1ccc(C[C@H](Nc2ccccc2C(=O)c2ccccc2)C(=O)O)cc1
active: [2] 14.4 µM | [13] 16.6 µM
not listed: [1] | [14] | [17] | [19] | [20]
inactive: all other assays above

CCc1ccc(CCOc2ccc(CC3SC(=O)NC3=O)cc2)nc1 (stereo not given)
active: [3] 6.6 µM and 1.59 µM | [7] 26.2 µM
inactive: [1] | [2] | [4] | [5] | [6] | [7] | [8] | [9] | [10] | [11] | [12] | [13] | [14] | [15] | [16] | [19] | [18]

N#C[C@@H]1CC(F)(F)CN1C(=O)CNC1CC2CCC(C1)N2c1ncccn1 (stereo not given in full)
active: [3] 75.6 µM
not listed: [1] | [13] | [14]
inactive: all other assays above

Oc1cccc(O)c1
not listed: [1] | [14] | [20]
inactive: all other assays above
